High-throughput results as filed in PubChem BioAssay.
A selection: hits, their analogues and other compounds. The true share with any hit is near 0.54%.
Chronic BCR inh = qHTS Assay to Find Inhibitors of Chronic Active B-Cell Receptor Signaling; ABC-DLBCL IkBa-CBG/CBR reporter, luminescence ratio, 4 h; Potency, µM (titrated, usually from 46.1 µM), usual class: inhibitors; hit rate 0.05% among 340,000; active means well fitted inhibition curve with a large enough effect in the signal ratio, with a control signal flat, not every such curve was filed as active; inconclusive means small, poorly fitted or top-dose-only effect, or effect the other way, or a change in a side signal; the % refers to the signal ratio
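TMD8 ABC-DLBCL cells carrying doxycycline-inducible green luciferase fused to IkappaBalpha plus unfused red luciferase were exposed to compounds (up to 46 uM) for 4 hrs at 37C. Activity came from the overlap-corrected green/red luminescence ratio.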
MBNL1 CUG block = qHTS Assay for Inhibitors of MBNL1-poly(CUG) RNA binding | TR-FRET MBNL1-His/biotin-(CUG)12 binding, 665/545 ratio | Potency, µM (highest dose often 57.5 µM), most hits filed as inhibitors | Muscleblind-like protein 1 (Homo sapiens), Q9NR56 | AID 2675, 2010 | hit rate 0.036% among 280,000; active means well fitted inhibition curve with a large enough effect in the signal ratio, with a control signal flat, not every such curve was filed as active; inconclusive means small, poorly fitted or top-dose-only effect, or effect the other way, or a change in a side signal; inactive means no such curve, though single readings can be large or run the other way; the % refers to the signal ratio
Target sequence (Q9NR56 whole entry, looked up): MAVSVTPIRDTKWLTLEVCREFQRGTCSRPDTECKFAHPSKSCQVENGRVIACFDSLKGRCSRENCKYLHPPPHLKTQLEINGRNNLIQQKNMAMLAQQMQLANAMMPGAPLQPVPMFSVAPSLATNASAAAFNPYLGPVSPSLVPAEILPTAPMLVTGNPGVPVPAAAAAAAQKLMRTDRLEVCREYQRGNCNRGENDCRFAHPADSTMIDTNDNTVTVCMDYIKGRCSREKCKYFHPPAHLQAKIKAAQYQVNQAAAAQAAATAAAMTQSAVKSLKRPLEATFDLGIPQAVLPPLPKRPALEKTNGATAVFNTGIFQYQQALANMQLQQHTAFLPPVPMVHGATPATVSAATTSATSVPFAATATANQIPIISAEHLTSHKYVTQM
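His-tagged MBNL1 binding to biotinylated (CUG)12 RNA was measured by TR-FRET using terbium anti-His antibody (0.055 ng/ul final) and streptavidin-XL665 (5 nM final). Compounds were titrated 92 nM to 58 uM; 60 min at room temperature.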
TCR act = Activators of T cell receptors: qHTS campaign. primary human leukocytes, anti-CD3, IL-2 HTRF, 48 h. Potency, µM (series often up to 9.22 µM), most hits filed as activators. 330,000 tested, under 10 active. AID 504894, 2011
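IL-2 release read by HTRF sandwich (Eu cryptate donor, d2 acceptor, 665 nm emission) after 48 hr exposure of primary human leukocytes to compound together with anti-CD3 beads in the absence of co-stimulatory signals.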
Vif-A3F inh = qHTS for Inhibitors of Vif-A3F Interactions: qHTS. HeLa A3F-eYFP + Vif (tagged APOBEC3F with the HIV-1 protein that degrades it), YFP fluorescence increase. Potency, µM (doses to about 46.1 µM). hit rate 0.2% among 390,000; further: nearly all actives have a fitted effect of over 65% in size
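HeLa cells stably expressing Vif plus C-terminally eYFP-tagged A3F were seeded, incubated overnight at 37 deg C, dosed with compound, incubated overnight again at 37 deg C. Yellow fluorescence (Ex 488/Em 500-530) reported blocked Vif-mediated A3F-eYFP degradation.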
Vif-A3G inh = qHTS for Inhibitors of Vif-A3G Interactions: qHTS | hit rate 0.076% among 410,000 | HeLa A3G-eYFP + Vif (tagged APOBEC3G with the HIV-1 protein that degrades it), YFP fluorescence, overnight | AID 602310, 2012 | Potency, µM (series often up to 46.1 µM), actives largely listed as inhibitors; further: nearly all actives have a fitted effect of over 60% in size
Target sequence (Q9HC16 whole entry, looked up): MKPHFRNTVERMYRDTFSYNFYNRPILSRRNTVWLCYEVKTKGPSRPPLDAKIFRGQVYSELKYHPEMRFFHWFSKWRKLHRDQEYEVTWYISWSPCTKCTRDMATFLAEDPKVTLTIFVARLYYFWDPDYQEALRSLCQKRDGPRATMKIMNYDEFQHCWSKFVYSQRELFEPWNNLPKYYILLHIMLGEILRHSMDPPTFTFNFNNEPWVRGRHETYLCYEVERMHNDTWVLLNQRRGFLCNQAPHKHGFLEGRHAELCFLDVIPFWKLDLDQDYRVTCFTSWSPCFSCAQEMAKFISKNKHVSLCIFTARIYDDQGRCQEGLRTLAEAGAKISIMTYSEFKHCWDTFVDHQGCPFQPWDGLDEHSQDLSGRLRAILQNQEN
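HeLa cells stably expressing Vif and C-terminally eYFP-tagged A3G, seeded overnight at 37 deg C, then exposed to compound by pintool overnight at 37 deg C. Rise in yellow fluorescence (Ex 488/Em 500-530, Acumen) marks blocked Vif-driven A3G degradation.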
uPA surface inh = qHTS for Inhibitors of Cell Surface uPA Generation | hit rate 0.31% among 330,000 | Potency, µM (doses to about 38.3 µM), usual class: inhibitors | AID 540303, 2011 | cell surface uPA generation assay, qHTS; active means well fitted inhibition curve with a large enough effect; inconclusive means small, poorly fitted or top-dose-only effect; inactive means no such curve, though single readings can be large or run the other way; tested in mouse RAW 264.7 cells; further: nearly all actives have a fitted effect of over 55% in size
Hits are given with their value. Unless noted, the call rests on the fitted dose curve; in most records, active means well fitted curve in the direction sought with a large enough effect; inconclusive means small, poorly fitted or top-dose-only effect, or another doubt; inactive means no such curve, though single readings can be large; an effect the other way counts as inactive or inconclusive.

What do the screens show for `CC(=O)NC(c1cc(Cl)c2cccnc2c1O)C(C)C` (stereo not given)?
Chronic BCR inh: inactive; TCR act: inactive; Vif-A3F inh: 8.91µM; Vif-A3G inh: inactive; uPA surface inh: 3.16µM

What do the screens show for `C/C(=N\OC(=O)c1c(-c2c(F)cccc2Cl)noc1C)c1nccs1`?
Chronic BCR inh: inconclusive; MBNL1 CUG block: inactive; TCR act: inactive; Vif-A3F inh: inactive; Vif-A3G inh: inactive; uPA surface inh: inactive

Results for Cc1ccc(Nc2c(-c3ccccn3)nc3ccc(C)cn23)cc1 ?
Chronic BCR inh: inactive; MBNL1 CUG block: inactive; TCR act: inactive; Vif-A3F inh: inconclusive; Vif-A3G inh: inactive; uPA surface inh: 6.3µM

What do the screens show for `O=C(O)c1ccccc1/C=N/Nc1ccc(S(=O)(=O)N2CCOCC2)cc1[N+](=O)[O-]`?
Chronic BCR inh: inactive; MBNL1 CUG block: inconclusive; TCR act: inactive; Vif-A3F inh: inactive; Vif-A3G inh: 6.31µM; uPA surface inh: inactive

What do the screens show for `CCOc1ccc(C2C=C(c3ccccc3)Nc3nnnn32)cc1` (stereo not given)?
Chronic BCR inh: inactive; MBNL1 CUG block: inactive; TCR act: inactive; Vif-A3F inh: inactive; Vif-A3G inh: inactive; uPA surface inh: inactive

Results for Cc1ccc2ccc3cc(C(=O)N4CCN(c5ccccc5F)CC4)nc3c2[nH]1 ?
Vif-A3F inh: inactive; Vif-A3G inh: inactive

What do the screens show for `Cc1csc(NC(=O)c2sc3nc(-c4cccs4)ccc3c2N)n1`?
Chronic BCR inh: inactive; MBNL1 CUG block: inactive; TCR act: inactive; Vif-A3F inh: 22µM; Vif-A3G inh: inconclusive; uPA surface inh: inactive

How did N/C(=N\OC(=O)c1ccc(Cl)cc1Cl)c1ccccn1 do in these assays?
Chronic BCR inh: inconclusive; MBNL1 CUG block: inactive; TCR act: inactive; Vif-A3F inh: inconclusive; Vif-A3G inh: inactive; uPA surface inh: 2.82µM

Results for CCOc1cccc(/C=N/NC(=S)Nc2ccccc2[N+](=O)[O-])c1O ?
Chronic BCR inh: inconclusive; MBNL1 CUG block: inactive; TCR act: inactive; Vif-A3F inh: inactive; Vif-A3G inh: inactive; uPA surface inh: 6.3µM

What do the screens show for `Nc1c(N=Nc2ccc([N+](=O)[O-])cc2)c(S(=O)(=O)O)cc2cc(S(=O)(=O)O)c(/C=C/c3ccccc3)c(O)c12`?
Vif-A3G inh: inactive

What do the screens show for `Clc1ccc2c(ccc[n+]2CCC2CCCCC2)c1`?
Vif-A3G inh: inactive

Results for CCOCCCNC(=O)c1c(NC(=O)c2nc(SCC)ncc2Cl)sc2c1CCCC2 ?
Vif-A3G inh: inactive

Results for COc1cc(/C=C2/SC(=S)N(CC3CCCO3)C2=O)ccc1O (stereo not given) ?
Chronic BCR inh: inconclusive; MBNL1 CUG block: inconclusive; TCR act: inactive; Vif-A3F inh: 31.6µM; Vif-A3G inh: inactive; uPA surface inh: inactive

How did CC(=O)Oc1ccc(C(=O)Nc2ccc(C3(C#N)CCCC3)cc2)cc1 do in these assays?
Chronic BCR inh: inconclusive; MBNL1 CUG block: inactive; Vif-A3F inh: inactive; Vif-A3G inh: inactive; uPA surface inh: 10µM

How did Cc1c(C#N)c(NC(=O)CCl)n(Cc2ccccc2)c1C do in these assays?
Chronic BCR inh: inconclusive; MBNL1 CUG block: inactive; TCR act: inactive; Vif-A3F inh: inconclusive; Vif-A3G inh: inactive; uPA surface inh: inactive

What do the screens show for `O=C(O)C1CCCC1`?
Vif-A3G inh: inactive

How did COc1cc2c(NC3CCN(C(C)C)CC3)nc(N3CCCN(C)CC3)nc2cc1OCCOCCN(C)C do in these assays?
Vif-A3G inh: inactive

How did CN(C)/N=C/C=C1\CCC/C(=C\c2ccc(F)c(F)c2)C1=O do in these assays?
Chronic BCR inh: inactive; MBNL1 CUG block: inactive; TCR act: inactive; Vif-A3F inh: inconclusive; Vif-A3G inh: inconclusive; uPA surface inh: inactive

How did O=C(O)c1cccc(-c2ccc(/C=N/Nc3ccc([N+](=O)[O-])cc3)o2)c1 do in these assays?
Chronic BCR inh: inconclusive; MBNL1 CUG block: inconclusive; TCR act: inactive; Vif-A3F inh: 22µM; Vif-A3G inh: inconclusive; uPA surface inh: inactive

What do the screens show for `Cc1[nH]c2ccccc2c1C(=O)CNc1ccc(Br)cc1`?
Vif-A3G inh: inactive

Results for Cc1cnc(NC(=O)CCc2ccccc2)s1 ?
Chronic BCR inh: inconclusive; MBNL1 CUG block: inactive; TCR act: inactive; Vif-A3F inh: inactive; Vif-A3G inh: inconclusive; uPA surface inh: 10µM

How did CCOc1ccc(S(=O)(=O)n2c(C)nc3ccccc32)cc1 do in these assays?
Chronic BCR inh: inactive; MBNL1 CUG block: inactive; TCR act: inactive; Vif-A3F inh: inactive; Vif-A3G inh: inactive; uPA surface inh: 12.6µM

What do the screens show for `CC(=O)Oc1cc(O)c2c(=O)c(OC(C)=O)c(-c3ccc(OC(C)=O)c(OC(C)=O)c3)oc2c1`?
TCR act: inactive; Vif-A3F inh: inactive; Vif-A3G inh: inactive; uPA surface inh: 10µM

Results for Cc1cccc(CN2C(=O)N/C(=C/c3ccc(C)s3)C2=O)c1 ?
Chronic BCR inh: inconclusive; MBNL1 CUG block: inactive; TCR act: inactive; Vif-A3F inh: inconclusive; Vif-A3G inh: inconclusive; uPA surface inh: inactive

How did CCCCN(CCCC)c1ccc(C=Nc2ccc(/C=C/c3ccnc4ccccc34)cc2)cc1C do in these assays?
Vif-A3G inh: inactive

Results for C=CC[n+]1cccc2cccc(O)c21 ?
Vif-A3G inh: inactive

Results for CCOC(=O)[C@@H](C)N(C(=O)OC(C)(C)C)S(=O)(=O)N(Cc1ccccc1)[C@@H](C(=O)OC)C(C)C ?
Vif-A3G inh: inactive

Results for O=S(=O)(Nc1nc2ccccc2nc1Nc1ccc2c(c1)OCCO2)c1cccs1 ?
Chronic BCR inh: inactive; MBNL1 CUG block: inactive; TCR act: inactive; Vif-A3F inh: 11.2µM; Vif-A3G inh: inactive; uPA surface inh: inactive

How did Cc1cc(NC(=O)CSc2nc3c(C)cccc3cc2C#N)no1 do in these assays?
Chronic BCR inh: inconclusive; MBNL1 CUG block: inactive; TCR act: inactive; Vif-A3F inh: 11µM; Vif-A3G inh: inconclusive; uPA surface inh: inactive

What do the screens show for `C[C@@H]1[C@H](c2ccccc2)OCCS(=O)(=O)N1Cc1cccc(C(F)(F)F)c1`?
Vif-A3G inh: inactive

How did COc1ccc(-c2cn3c(n2)sc2cc(C(=O)NC4CCCCC4)ccc23)cc1 do in these assays?
Vif-A3F inh: inactive; Vif-A3G inh: inactive

What do the screens show for `Cc1ccnc2ccc([N+](=O)[O-])cc12`?
Vif-A3G inh: inactive
